Inconclusive results are not listed. Unmarked numbers belong to inactive results. Calls of active or inactive are those of the source. Calls come from the whole dose curve; as a rule, active = well fitted cell-killing curve with a large enough effect; inconclusive = small, poorly fitted or top-dose-only effect, or effect the other way; inactive = flat fitted curve, though single readings scatter.
Potency is the fitted concentration of half-maximal effect.

This assay is described as follows: qHTS of pediatric cancer cell lines to identify multiple opportunities for drug repurposing: Confirmatory screen for control Hh wild type fibroblast cells (AID 1347121). Note: nearly all actives have a fitted effect of over 70% in size. As to conditions: viability qHTS; series mostly up to 45.9 µM; activity, negative = cytotoxic: at the top concentration. From the text: Drug repurposing or repositioning has been offered as a strategy for drug development in oncology programs. This approach has special potential for childhood cancers and other rare or orphan diseases, where the expected return on new drug development has been a disincentive to pharmaceuticals.
In this project we exploit the poly-pharmacology of drugs to discover new indications via phenotypic screening of a panel of 19 well-characterized cell lines derived from solid tumors seen in children and adolescents. The goal is to identify approved drugs with previously unrecognized anticancer properties that has the potential to reveal new mechanisms and biological processes involved in carcinogenesis or drug resistance. We employed a titration-based paradigm (quantitative high-throughput screening or qHTS), where all compounds were tested at multiple concentrations for their effect on cell viability. Concentration-response curves (CRCs) were derived directly from the primary screen, and both potency and efficacy values were used to identify compounds with robust bioactivity profiles. We screened the NIH Chemical Genomics Center (NCGC) Pharmaceutical Collection (NPC) and Mechanism Interrogation Plate (MIPE) small molecule collections of approved and investigational compounds against these cell lines; and measured metabolically active cells after 48 hours of compound treatment as a proxy for cell viability.
Assay Submitter: Nathalia J. Martinez, National Center for Advancing Translational Sciences, National Institutes of Health, Rockville, MD, USA; email: natalia.martinez@nih.gov
[1] Shen, M et al. Quantitative high-throughput phenotypic screening of pediatric cancer cell lines identifies multiple opportunities for drug repurposing. Oncotarget 2017 Dec 19;9(4):4758-4772. PMID 29435139.
The cells were obtained from University of North Carolina (UNC), Pediatric Preclinical Testing Program (PPT), and Coriell Institute (CI).
qHTS cell viability assay:
Cells were assayed in growth media at a density of 500-1,000 cells/well. Five microliters of cells were dispensed into 1,536-well, white, solid-bottom, TC-treated plates (Greiner Bio One) using a multidrop dispenser and incubated at 37 degrees C, 5% CO2, under a humidified atmosphere for 5 hours. Twenty-three nanoliters of compounds and controls (neutral control DMSO or positive control bortezomib at final concentration of 2.3 µM) were subsequently transferred by Kalypsys pintool. For primary screens, the MIPE collection was tested at 11-point dilutions (final concentrations range from 0.78 nM to 46 µM) and the NPC collection at 8-point dilutions (final concentrations range from 0.59 nM to 46 µM). Compounds tested in follow-up screens were assayed at 11-point dilutions. Cells were incubated for 48 hours, followed by addition of 3 µL of CellTiter-Glo (Promega). After a 15 min incubation at room temperature, samples were analyzed for luminescence intensity using a ViewLux High-throughput CCD imager equipped with clear filters.
For orientation: qHTS replaces the single test concentration by a dilution series.
`N[C@@]1(C(=O)O)CS(=O)(=O)[C@H]2[C@H](C(=O)O)[C@H]21`: the “activity, negative = cytotoxic” value is -10.9%.

Regarding `O=C1c2ccccc2-[n+]2ccc3c([nH]c4ccccc43)c21`, the Potency is 7.37 µM (active). Take `CO[C@H]1C(=O)[C@]2(C)[C@@H](OC)C[C@H]3OC[C@@]3(OC(C)=O)[C@H]2[C@H](OC(=O)c2ccccc2)[C@]2(O)C[C@H](OC(=O)[C@H](O)[C@@H](NC(=O)OC(C)(C)C)c3ccccc3)C(C)=C1C2(C)C`: the “activity, negative = cytotoxic” value is -12.6%. Same read-out and setting: under `CO[C@H]1C=CC=C(C)C(=O)NC2=CC(=O)C(NCCN(C)C)=C(C[C@@H](C)C[C@H](OC)[C@@H](O)[C@@H](C)C=C(C)[C@@H]1OC(N)=O)C2=O` stands 6.06%; under `O=C(CCCCCCC(=O)Nc1ccccc1)NO`, 0.399%; under `O=C(O)CCC1CCC(c2cc(F)ccc2F)(S(=O)(=O)c2ccc(Cl)cc2)CC1` (stereo not given), 0.574%.

As to `O=C1NC(=O)C(=Cc2ccc3c(c2)OC(F)(F)O3)S1`, the “activity, negative = cytotoxic” value is 12.5%. Still for that read-out and setting: under `CC1(C)CCC[C@@]2(C)[C@@H]1CC[C@@]1(C)OC(=O)C[C@H]21` stands 6.4%; under `CC[C@@H]1C=C(C)C[C@H](C)C[C@H](OC)[C@H]2O[C@@](O)(C(=O)C(=O)N3CCCC[C@@H]3C(=O)O[C@H](C(C)=C[C@@H]3CC[C@H](Cl)[C@H](OC)C3)[C@H](C)[C@@H](O)CC1=O)[C@H](C)C[C@H]2OC`, -10.4%. As to `COc1cc2ncnc(Nc3ccc(F)c(Cl)c3)c2cc1OCCCN1CCOCC1`, the Potency is 47.9 µM (active). Same read-out and setting: under `NS(=O)(=O)c1cccc2c1C(=O)c1cccc(O)c1C2=O` stands 2.93 µM (active).

With `CC=C(C)C(=O)O[C@H]1C(C)=C[C@]23C(=O)[C@@H](C=C(CO)[C@@H](O)[C@]12O)[C@H]1[C@@H](C[C@H]3C)C1(C)C`, the “activity, negative = cytotoxic” value is -13.9%. The same measure, in the same setting: under `O=c1[nH]cnc2c1ncn2[C@H]1CC[C@@H](CO)O1` stands -4.04%; under `OC[C@H]1O[C@@H](n2cnc3c2NC=NC[C@@H]3O)C[C@H]1O`, -8.91%; under `CC[C@]1(O)C[C@@H]2CN(CCc3c([nH]c4ccccc34)[C@@](C(=O)OC)(c3cc4c(cc3OC)N(C=O)[C@@H]3C45CCN4CC=C[C@](CC)([C@H]45)[C@@H](OC(C)=O)[C@]3(O)C(=O)OC)C2)C1` (stereo not given in full), 6.48%.

For the molecule `CC(=O)O[C@]1(C(C)=O)CC[C@@H]2[C@@H]3C[C@H](C)C4=CC(=O)CC[C@]4(C)[C@H]3CC[C@@]21C`, the “activity, negative = cytotoxic” value is -0.854%.

In the case of `CC[C@]1(O)C[C@@H]2CN(CCc3c([nH]c4ccccc34)[C@@](C(=O)OC)(c3cc4c(cc3OC)N(C)[C@H]3[C@@](O)(C(=O)OC)[C@H](OC(C)=O)[C@]5(CC)C=CCN6CC[C@]43[C@@H]65)C2)C1`, the “activity, negative = cytotoxic” value is -22.5%. For the molecule `CC(=NNC(=S)N1CCC1)c1ccccn1`, the “activity, negative = cytotoxic” value was 5.72%. Regarding `O=C(NCc1ccncc1)C12C[C@H]3C[C@@H](C1)CC(c1ccc(Cl)cc1)(C3)C2`, the “activity, negative = cytotoxic” value was 3.93%.

On to `COc1ccc(-c2coc3cc(O)cc(O)c3c2=O)cc1`, for which the “activity, negative = cytotoxic” value is -11.3%. With `CC(=O)Nc1ccc([C@H](C)C(=O)Nc2ncc(C(C)C)s2)cc1`, the “activity, negative = cytotoxic” value is 1.01%.

With `C=C1C(=O)[C@@]23C(CC[C@@H]1[C@H]2O)[C@@]12CO[C@]3(O)[C@@H](O)[C@@H]1C(C)(C)CC[C@@H]2O` (stereo not given in full), the “activity, negative = cytotoxic” value was -11.6%.

Regarding `CN[C@@H](C)C(=O)N[C@H]1CN(C(=O)CC(C)C)CC[C@H]2CC[C@@H](C(=O)NC(c3ccccc3)c3ccccc3)N2C1=O`, the “activity, negative = cytotoxic” value was 2.21%. With `O=C(Nc1cccc(Br)c1)c1cccc(S(=O)(=O)N2CCCCCC2)c1`, the “activity, negative = cytotoxic” value was -12.4%.

In the case of `Oc1ccc(C2CCN(c3ccnc4ccccc34)CC2)cc1O`, the Potency was 7.37 µM (active). As for `O=C(O)c1ccc(-c2c[nH]c3ncc(-c4ccccc4)cc23)cc1C1CCCC1`, the “activity, negative = cytotoxic” value is 1.33%.

With `CO[C@H]1C[C@@H]2CC[C@@H](C)[C@@](O)(O2)C(=O)C(=O)N2CCCC[C@@H]2C(=O)O[C@H]([C@H](C)C[C@@H]2CC[C@H](OP(C)(C)=O)[C@H](OC)C2)CC(=O)[C@H](C)C=C(C)[C@@H](O)[C@@H](OC)C(=O)[C@H](C)C[C@H](C)C=CC=CC=C1C`, the “activity, negative = cytotoxic” value is -19.5%. Same read-out and setting: under `COc1cccc(-c2cc(=O)c3ccccc3o2)c1N` stands 3.38%. In the case of `CCc1ccc(OCc2ccccc2C(=O)Nc2ccc3nc(C)cc(N)c3c2)cc1`, the Potency is 9.27 µM (active). Consider `CCCCCCCCCCCC1=C(O)C(=O)C=C(O)C1=O`, for which the “activity, negative = cytotoxic” value is 7.15%. The same measure, in the same setting: under `CC(=O)Oc1cc2c(s1)CCN(C(C(=O)C1CC1)c1ccccc1F)C2` (stereo not given) stands -3.13%. Same read-out and setting: under `CC(C)(C(=O)NCC(F)(F)C(F)(F)F)C(=O)N[C@@H]1C(=O)Nc2ccccc2-c2ccccc21` stands 0.906%; under `CC1(C)CCC(CN2CCN(c3ccc(C(=O)NS(=O)(=O)c4ccc(NCC5CCOCC5)c([N+](=O)[O-])c4)c(Oc4cnc5[nH]ccc5c4)c3)CC2)=C(c2ccc(Cl)cc2)C1`, 9.51%.

As for `CCOc1ccc(Nc2nc(-c3c(C)nc4ccccn34)cs2)cc1`, the “activity, negative = cytotoxic” value was -24.6%. `COc1cc(N2CCC(N3CCN(C)CC3)CC2)ccc1Nc1ncc(Cl)c(Nc2ccccc2S(=O)(=O)C(C)C)n1`: the Potency was 20.8 µM (active). For the molecule `Cc1[nH]c(C=C2C(=O)Nc3ccc(S(=O)(=O)Cc4c(Cl)cccc4Cl)cc32)c(C)c1C(=O)N1CCC[C@H]1CN1CCCC1`, the Potency is 32.9 µM (active). On to `O=c1cc(-c2ccc(O)cc2)oc2cc(O)cc(O)c12`, for which the “activity, negative = cytotoxic” value was -4.43%. As for `CC1(C)S[C@H]2[C@H](NC(=O)[C@@H](N)c3ccc(O)cc3)C(=O)N2[C@@H]1C(=O)O`, the “activity, negative = cytotoxic” value is 11.7%.

For the molecule `O=C1C(Cl)=C(NCCN2CCOCC2)C(=O)c2ncccc21`, the Potency was 20.8 µM (active).

`NC1=N[C@@]2(c3cc(NC(=O)c4ccc(F)cn4)ccc3F)COC[C@@H]2CS1`: the “activity, negative = cytotoxic” value is 6.65%.

(Values after PubChem BioAssay (NCATS).)
